Reference: PubChem BioAssay AID720706 (Broad Institute, 2013)
In all, about 350,000 compounds went through this assay and about 5,500 (1.6%) were called active.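 Rule for the calls: active = significant combined selectivity score with lowered wild-type GFP, culture density cut under 30%, mutant RFP and density less affected; inactive = any of these conditions unmet.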 For the sample, actives were picked, then their nearest neighbours and some compounds at random.

Test: reduced GFP signal of wild-type E. coli, primary screen, bacterial rRNA inhibitor project, GFP/RFP fluorescence, OD600, single point (AID 720706)
Details: E. coli WT GFP vs humanized-ribosome RFP mutants, 24 h; GFP signal change (wild-type ribosome): stronger effect = lower value, DMSO median 0, no signal -100; OD600 change: measured here: OD600 growth, DMSO median 0, no signal -100; RFP signal change: measured here: RFP humanized mutant strains, DMSO median 0, no signal -100, concentration not given here

Row | SMILES | GFP signal change (wild-type ribosome) | OD600 change [%] | RFP signal change [%]
1 | CCOc1ccc2nc(C(=O)N3CCCC(C)C3)sc2c1 (centres undefined) | -6.88% (inactive) | -10.3 | -0.532
2 | O=C(COc1ccc(Cl)cc1)NC(=S)Nc1ccccc1N1CCOCC1 | -9.68% (inactive) | -9.44 | -2.65
3 | O=S(=O)(Cc1ccccc1)N1CCCCN2[C@@H](CO)[C@H](c3ccc(-c4ccccc4)cc3)[C@@H]2C1 | -9.68% (inactive) | -41.9 | 18.6
4 | COc1ccc(/C(C)=N/NC(=O)CCC(=O)Nc2ccc(Cl)cc2Cl)c(OC)c1 | -6.41% (inactive) | -4.28 | 3.43
5 | C[C@@H]1COCc2cnnn2CC[C@H](Cc2ccccc2)C(=O)N1 | 1.97% (inactive) | 6.09 | 0.175
6 | CCCC(=O)Nc1ccc2c(c1)C(=O)N(C)[C@@H]1CC[C@H](CC(=O)NCCOC)O[C@H]1CO2 | 3.48% (inactive) | 0.14 | 0.31
7 | COc1ccccc1NC(=S)N1CCN(C(c2ccccc2)c2ccccc2)CC1 | 5.66% (inactive) | 0.74 | -6.29
8 | CC(/C=N/NC(=O)c1cc(-c2ccc3ccccc3c2)n[nH]1)=C\c1ccco1 | -18.4% (active) | -4.31 | 6.39
9 | Cc1nn(C)cc1C(=O)Nc1ccccc1Br | 1.8% (inactive) | 6.79 | -7.21
10 | Cc1[nH]n(C)c(=O)c1C(=O)c1c(-c2c(Cl)cccc2Cl)noc1C | 23.4% (inactive) | 10.3 | 1.84
11 | CN(C)CCCNC(=O)/C=C/c1ccc(OCc2c(F)cccc2Cl)cc1 | -45.5% (active) | -31 | -4.52
12 | O=C(c1cccc(F)c1)N1CCN(c2ccc([N+](=O)[O-])c3cccnc23)CC1 | -17.8% (active) | -11 | 4.41
13 | O=[N+]([O-])c1cccc(/C=N/Nc2ncc(Br)cn2)c1 | 14.8% (inactive) | 23.4 | 1.61
14 | CSCC[C@H](NC(=O)N1CCn2c1nc1ccccc12)C(=O)NC1CCCCC1 | -28.5% (active) | -22.6 | -0.555
15 | C[C@@H]1CN([C@H](C)CO)C(=O)c2cc(NS(=O)(=O)c3ccc(F)cc3)ccc2O[C@@H]1CN(C)S(C)(=O)=O | 3.23% (inactive) | 5.12 | -0.699
16 | Cc1cc(C)n2nc(SCC(=O)NC(=O)NCc3ccco3)nc2n1 | 24.5% (inactive) | 11.7 | -0.644
17 | Cc1cc(NC(=O)c2cc3ccccc3o2)no1 | -2.45% (inactive) | 5.97 | 7.13
18 | O=C1[C@H](Cc2ccc(C(F)(F)F)cc2)CCn2nncc2COC[C@@H]2CCCCN12 | -1.75% (inactive) | -2.21 | -0.899
